This note sets out measurements from publication PMC4336329 (PLoS ONE, 2015).

Structures are written as SMILES. Out of some 310,000 compounds screened, about 14,000 (4.5%) showed an effect of 50% or more. Effects have a minus sign here. For the sample, strong results were picked, then their nearest neighbours and some compounds at random.
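Note: peak tail current of the secondary pulse compared with the same well before compound.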

For the test, the target named is human ether-à-go-go-related gene (hERG) potassium channel (human, UniProt Q12809). The experiment in a line: primary screen, population patch clamp on CHO cells stably expressing hERG; higher = less effect of the substance.
human ether-à-go-go-related gene (hERG) potassium channel, sequence (Q12809 whole entry, looked up): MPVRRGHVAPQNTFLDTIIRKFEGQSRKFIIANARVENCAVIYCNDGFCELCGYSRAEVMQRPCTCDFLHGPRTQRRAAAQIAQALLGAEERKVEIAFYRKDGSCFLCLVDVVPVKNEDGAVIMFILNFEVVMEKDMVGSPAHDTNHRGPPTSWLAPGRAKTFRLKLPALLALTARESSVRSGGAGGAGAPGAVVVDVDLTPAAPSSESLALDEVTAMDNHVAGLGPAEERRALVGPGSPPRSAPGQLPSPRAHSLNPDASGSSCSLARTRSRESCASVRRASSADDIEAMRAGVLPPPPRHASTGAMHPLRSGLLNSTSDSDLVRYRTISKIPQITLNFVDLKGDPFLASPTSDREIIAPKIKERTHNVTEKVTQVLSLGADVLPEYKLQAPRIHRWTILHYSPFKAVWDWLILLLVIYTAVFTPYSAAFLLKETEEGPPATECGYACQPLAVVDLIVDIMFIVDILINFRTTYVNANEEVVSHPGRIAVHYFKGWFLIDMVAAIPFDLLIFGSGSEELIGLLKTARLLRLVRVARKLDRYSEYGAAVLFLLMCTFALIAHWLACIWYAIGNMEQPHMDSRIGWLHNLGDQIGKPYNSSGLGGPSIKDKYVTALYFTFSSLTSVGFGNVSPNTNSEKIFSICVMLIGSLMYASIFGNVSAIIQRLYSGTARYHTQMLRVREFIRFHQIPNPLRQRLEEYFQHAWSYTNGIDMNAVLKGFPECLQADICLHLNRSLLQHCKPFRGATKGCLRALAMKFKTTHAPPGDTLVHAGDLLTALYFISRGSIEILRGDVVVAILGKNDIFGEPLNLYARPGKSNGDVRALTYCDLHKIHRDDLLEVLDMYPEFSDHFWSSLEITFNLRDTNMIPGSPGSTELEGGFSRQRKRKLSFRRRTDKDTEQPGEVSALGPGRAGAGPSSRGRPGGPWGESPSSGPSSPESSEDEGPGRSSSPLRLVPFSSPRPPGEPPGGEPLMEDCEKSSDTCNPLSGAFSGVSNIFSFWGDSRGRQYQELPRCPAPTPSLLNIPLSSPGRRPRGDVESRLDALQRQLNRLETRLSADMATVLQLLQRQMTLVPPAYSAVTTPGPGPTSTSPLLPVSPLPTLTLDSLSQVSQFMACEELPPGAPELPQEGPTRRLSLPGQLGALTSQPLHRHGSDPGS
Consider `CCOCCCn1c(SCC(=O)Nc2ccc(OC)cc2)nc2ccccc2c1=O`, for which the “hERG current change (%, negative = inhibition) at 10uM” value was -11%. The value for `O=C1Nc2cc(C(=O)NCCCN3CCCC3)ccc2S/C1=C\c1ccccc1` was -51.4%. The value for `COc1ccc(C(=O)N2CCOCC2)cc1S(=O)(=O)N1CCC(C)CC1` was -9.4%; that for `O=C(CSc1nc2ccccc2c(=O)n1CCCO)NCc1ccccc1` was -41.5%. The same measure for `CC(C)(CN1CCCC1)NS(=O)(=O)c1ccccc1.Cl`: 24.7%; for `Cn1c(SCC(=O)NCc2ccc3c(c2)OCO3)nc2c(c1=O)SCC2`: -21%; for `Cc1ccc(Sc2ccc(CN3CCCCC3)cc2[N+](=O)[O-])cc1`: -27.4%.

For `Cc1cc(/C=C(/C#N)C(=O)O)c(C)n1CCC(C)C`, the “hERG current change (%, negative = inhibition) at 10uM” value is listed as 4.68%. The same measure for `Cc1nc2ncnn2c(C)c1CCC(=O)NCc1ccco1`: -6.62%. Turning to `O=C(O)c1ccc(-n2nncc2-c2ccccc2)cc1`, the “hERG current change (%, negative = inhibition) at 10uM” value is 8.58%. The same measure for `O=C(c1cccnc1)N1C2C=CC(C2)C1(C(F)(F)F)C(F)(F)F` (centres unmarked): 14.6%; for `OCCC1CN(Cc2ccc(-c3ccco3)cc2)CCN1Cc1ccsc1` (centres unmarked): -53.8%. Take `CC(=O)c1cc(CN2CCN(CC=C(C)C)C(CCO)C2)cs1` (centres unmarked): the “hERG current change (%, negative = inhibition) at 10uM” value is 16.3%. As to `Cc1cc(Cl)c(S(=O)(=O)N/N=C/c2ccc3c(c2)OCO3)c(Cl)c1`, the “hERG current change (%, negative = inhibition) at 10uM” value is listed as 2.77%. The value for `CCn1c(SCCOc2ccc(Cl)cc2)nnc1-c1cccs1` was -53.8%. Regarding `COc1ccc(-c2cc(O)cc(O)c2)cc1`, the “hERG current change (%, negative = inhibition) at 10uM” value stood at -3.33%. The value for `COc1ccc(OC)c(CCNC(=O)c2ccc3c(=O)[nH]c4c(C(=O)NC(C)C)sc(=S)n4c3c2)c1` was 21.2%; that for `CCc1ccc(Nc2nc(N3CCOCC3)nc(N3CCOCC3)n2)cc1.Cl` was 8.6%; that for `CN(C(=O)COC(=O)C1CCN(S(=O)(=O)c2cccs2)CC1)c1ccccc1` was -14.1%. In the case of `c1ccc2nc3c(nc2c1)CCCC3`, the “hERG current change (%, negative = inhibition) at 10uM” value is on record as 17.2%. The same measure for `COc1cccc(OCC(O)CN2CCN(CCN3C(=O)c4cccc5cccc(c45)C3=O)CC2)c1.Cl` (centres unmarked): -59.2%; for `COc1ccccc1CNC(=O)CCc1nc2ccccc2c(=O)[nH]1`: -1.26%.

Consider `O=C(CCNS(=O)(=O)c1ccccc1C(F)(F)F)NCC(c1ccco1)N1CCCCC1` (centres unmarked), for which the “hERG current change (%, negative = inhibition) at 10uM” value was 0.519%.

Regarding `CCN(CC)CCCNC(=O)c1cc(-c2ccc(O)cc2)on1`, the “hERG current change (%, negative = inhibition) at 10uM” value amounted to -37.3%. The value for `O=C(C(Cl)Cl)N1CCN(Cc2ccccc2)CC1` was -4.72%. `COc1ccc(N2CCN(C(=O)CSc3nnc4c(C)cc5cc(C)ccc5n34)CC2)cc1`: the “hERG current change (%, negative = inhibition) at 10uM” value came out at -21.2%. With `O=C(Nc1ccc(OC(F)F)cc1)Nc1cccc(C(F)(F)F)c1`, the “hERG current change (%, negative = inhibition) at 10uM” value came out at 6.56%. The value for `O=C(N1CCOCC1)N1CCC(c2nc(-c3ccc(S(=O)(=O)N4CCOCC4)cc3)no2)CC1` was -2.07%; that for `NNC(=O)C1CC1c1ccc(Cl)cc1` (centres unmarked) was 9.11%. The value for `Cc1ccc(NCc2cccnc2)cc1` was 2.82%; that for `COc1ccccc1-c1ccc(Nc2ccc(C(=O)N3CCOCC3)cc2)nn1` was -20.1%. The same measure for `CCOCCN1CCN(c2c(C)c(C)nc3cc(-c4cc(OC)cc(OC)c4)nn23)CC1`: -73.3%; for `Cn1c(=O)c(=O)n(C)c2cc(N3CCCC3)c(NS(=O)(=O)c3ccc(Cl)cc3)cc21`: -44.3%.

For the molecule `CCCOc1ccc(N2C(=O)CC(NCCNc3ccc(S(=O)(=O)CC)cc3)C2=O)cc1` (centres unmarked), the “hERG current change (%, negative = inhibition) at 10uM” value is given as -59.9%. The value for `CC(=O)c1ccc(N2Cc3ccccc3C2)cc1` was -2.58%. The value for `COc1ccccc1CNC(=O)C1CCN(c2ncnc3c2nc2n3CCCCC2)CC1` was 6.69%; that for `CNC(=O)NC(=O)COC(=O)CCc1nc(=O)c2ccccc2n1C` was -19.2%; that for `CCN1CCN(c2ccc([N+](=O)[O-])cc2C(=O)c2ccc(Cl)cc2)CC1` was -72.8%. The same measure for `C#CC[N+](C)(C)CCCCCCCCCC.[Br-]`: -38.4%; for `O=C(COC(=O)c1cccnc1Nc1cccc(C(F)(F)F)c1)NC1CCS(=O)(=O)C1` (centres unmarked): -16.1%.

As to `NC(=O)CN1CCN(Cc2ccc3c(c2)OCO3)CC1`, the “hERG current change (%, negative = inhibition) at 10uM” value was determined as 30.6%. The same measure for `CCN(CCCNC(=O)c1[nH]c(C)c(C(C)=O)c1C)c1cccc(C)c1`: -18.2%. The same measure for `COc1ccccc1CN1CCC(CNS(=O)(=O)c2cc(-c3onc(C)c3C)ccc2OC)CC1`: -76.7%; for `O=c1c2[nH]c3ccc(F)cc3c2ncn1CCN1CCN(Cc2ccccc2)CC1`: -63.2%.
